In the library only some 7.3% were active in any assay of this set; here they are far more common.
Rab9 promoter act – activators of Rab9 promoter; Potency, µM (top dose mostly 9.22 µM), for the others: at the top dose activation, negative = inhibition, hits mostly activators; Huh7 Rab9 promoter-luciferase reporter, luminescence, 24 h; hit rate 2.8% among 320,000; AID 485297; further: % of control where 0% means no effect; nearly all actives have a fitted effect of over 60% in size
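Rab9 promoter-driven luciferase in stably transfected Huh7 cells; 1500 cells/well rested 2 h, exposed to compound in DMSO for 24 h at 37 °C, 5% CO2. Luminescence read 10 min after adding luciferase reagent at ambient temperature.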
ELG1 genotox – inducers of genotoxicity in HEK293T ELG1-luciferase cells; HEK293T ELG1-luciferase reporter, luminescence, 16 h; Potency, µM (series often up to 46 µM), without a hit: top-dose activity change, positive = activation, usual class: activators; hit rate 1.3% among 330,000; AID 504466; further: % of control where 0% means no effect; nearly all actives have a fitted effect of over 60% in size
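Reporter readout depends on ELG1 protein level, which increases with genetic stress. After 16 hr compound exposure at 37 °C, luciferase activity was quantified using ONE-Glo.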
SMN2 splice up – SMN2 splice variant enhancement | Potency, µM (doses to about 46.1 µM), without a hit: at the highest dose activity change, positive = activation, hits mostly activators | HEK293 SMN2-luciferase splicing reporter, luminescence, 30-36 h | hit rate 2.8% among 210,000 | AID 1458; further: % of control where 0% means no effect; nearly all actives have a fitted effect of over 55% in size
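qHTS luciferase splicing reporter: luminescence rises when SMN2 exon 7 is included in transfected HEK293 cells. Compound exposure lasted 30-36 h at 37C, with 4.5 mM final sodium butyrate as control, followed by a ONE-Glo read.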
FLuc counter – counter-screen for miR-21 project: firefly luciferase inhibitors or activators; P08659; purified FLuc, Km substrates, luminescence inhibition; Potency, µM (series often up to 57.5 µM), for the others: at the highest dose activity change, negative = inhibition, actives largely listed as inhibitors; hit rate 6.9% among 360,000;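 further: plate controls were vehicle for no effect and reference inhibitor for full effect; nearly all actives have a fitted effect of over 55% in size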
Target sequence (P08659 whole entry, looked up): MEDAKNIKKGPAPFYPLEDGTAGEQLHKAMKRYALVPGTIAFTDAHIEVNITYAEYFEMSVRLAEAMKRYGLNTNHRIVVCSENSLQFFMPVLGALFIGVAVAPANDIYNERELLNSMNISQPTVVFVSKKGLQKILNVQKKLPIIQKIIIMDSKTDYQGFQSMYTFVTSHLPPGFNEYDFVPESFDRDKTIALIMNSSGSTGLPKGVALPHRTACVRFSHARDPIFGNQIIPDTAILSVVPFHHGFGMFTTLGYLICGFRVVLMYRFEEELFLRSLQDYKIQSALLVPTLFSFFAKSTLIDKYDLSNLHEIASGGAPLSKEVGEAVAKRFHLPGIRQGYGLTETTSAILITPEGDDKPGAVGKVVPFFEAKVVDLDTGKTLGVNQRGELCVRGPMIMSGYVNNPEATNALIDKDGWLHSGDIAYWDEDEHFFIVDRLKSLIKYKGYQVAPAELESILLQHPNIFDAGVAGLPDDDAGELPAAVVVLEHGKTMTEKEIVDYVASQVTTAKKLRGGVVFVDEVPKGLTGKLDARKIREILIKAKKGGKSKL
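Purified P. pyralis luciferase (10nM final) with 10uM D-luciferin and 10uM ATP (Km levels) in 50mM Tris acetate pH 7.5, 10mM Mg acetate, 0.01% Tween-20, 0.05% BSA; qHTS 6-point titration, ~60 µM downward; luminescence read.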
Luc counter – counter-screen: inhibitors of Kinase-Glo firefly luciferase. Q27757. Kinase-Glo luciferase, ATP luminescence, 8 min. Potency, µM (titrated, usually from 38.3 µM), for inactives: at the top dose activity change, negative = inhibition, actives largely listed as inhibitors. hit rate 0.28% among 200,000. AID 1379; further: on the % scale 0 is the no-effect control and ±100 the full control effect; nearly all actives have a fitted effect of over 60% in size
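Recombinant Kinase-Glo luciferase, 10 uM ATP (linear range), luciferin; imidazole pH 7.2 / KCl / MgCl2 / Tween / BSA buffer; 8 min RT; luminescence.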
NPC1 promoter act – activates the NPC1 promoter | Potency, µM (top dose mostly 9.22 µM), for the others: at the top dose activation, usual class: activators | hit rate 2.4% among 320,000 | Huh7 NPC1 promoter luciferase reporter, 24 h | AID 485313; further: % of control where 0% means no effect; nearly all actives have a fitted effect of over 60% in size
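Readout is luciferase luminescence, reflecting NPC1 promoter activation in stably transfected Huh7 cells after 24 h compound exposure at 37 °C in reduced-serum medium with 10% FBS.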
An asterisk follows results filed as active; ? = inconclusive; . = no result shown. The call rests on the fitted dose curve; in most records, active means well fitted curve in the direction sought with a large enough effect; inconclusive means small, poorly fitted or top-dose-only effect, or another doubt; inactive means no such curve, though single readings can be large; an effect the other way counts as inactive or inconclusive. Potency means the concentration at half of the fitted maximal effect.

SMILES	Rab9 promoter act	ELG1 genotox	SMN2 splice up	FLuc counter	Luc counter	NPC1 promoter act
Cc1cc(NC(=O)c2ccco2)sc1C	2µM*	?	.	5.4µM*	.	2µM*
Cn1c(CN2CCOCC2)nnc1SCc1ccccc1	-3%	1%	-17%	0%	-3%	0%
O=C(Nc1nnc(-c2ccco2)s1)C1CCCCC1	3.2µM*	9%	-9%	?	12%	3.5µM*
Cc1cc2oc(C(=O)Nc3nonc3C)c(C)c2cc1C	4µM*	10µM*	.	2.4µM*	.	1.1µM*
O=S(=O)(c1ccc(NC(=S)NCCc2ccccc2)cc1)N1CCOCC1	1%	0%	18%	1%	2%	-1%
COc1nc(C)nc2c1sc1nc3c(cc12)COC(C)(C)C3	2µM*	8.2µM*	14µM*	13µM*	9%	2.5µM*
COc1ccc(/C=C2\NC(=S)N(CC3CCCO3)C2=O)c(OC)c1 (centres undefined)	?	-1%	-18%	15µM*	6%	3%
O=C(O)C1CC(=O)n2c(nc3ccccc32)S1 (centres undefined)	7%	2%	21%	12%	-1%	8%
Cc1ccn2c(Nc3ccc4c(c3)OCCO4)c(-c3ccc(Cl)s3)nc2c1	.	.	21%	6µM*	.	.
O=c1[nH]c(CSc2ncnc3sccc23)nc2cc(C(F)(F)F)ccc12	1%	0%	.	1%	.	-1%
O=C(Cc1nc2ccccc2[nH]1)c1cccc([N+](=O)[O-])c1	6%	-6%	.	24µM*	.	?
Cc1ccsc1C(=O)NCCC(c1ccccc1)c1ccccc1	-6%	0%	-11%	-1%	1%	1%
CC(C)(C)N1C(=O)c2ccc(C(=O)Nc3ccc(O)cc3)cc2C1=O	?	13%	.	13µM*	.	?
c1ccc2sc(SCc3ccc(-c4nnco4)cc3)nc2c1	3.2µM*	?	13µM*	4.8µM*	-9%	1.4µM*
c1ccc(-c2noc(-c3cccc4ccccc34)n2)cc1	14%	?	11µM*	6µM*	1%	26%
Cc1cnc(C(=O)Nc2nnc(C)s2)cn1	12%	13%	1%	-14%	1%	23%
CC1CCC(Nc2ncnc3onc(-c4ccc(F)cc4)c23)CC1 (centres undefined)	.	.	.	-2%	.	.
O=c1n(-c2ccc(Br)cc2)cnn1-c1ncccc1[N+](=O)[O-]	2µM*	?	13µM*	17µM*	1%	?
Cc1ccc(C)c(NC(=S)Nc2ncccc2C)c1	?	?	.	17µM*	0%	22%
CN1CCCN(C(=O)CNC(=O)Cc2ccccc2)CC1	3%	3%	18%	-1%	2%	0%
Cc1cc(/C=C2\SC(=S)NC2=O)c(C)n1-c1ccccc1	0.63µM*	?	.	0.54µM*	.	1µM*
NC(=O)COC(=O)/C=C/c1ccccc1[N+](=O)[O-]	-2%	-1%	13%	-2%	2%	-1%
CCc1cc(/C(Cc2csc(C)n2)=N/O)c(O)cc1O	-16%	0%	-63%	0%	-3%	-1%
CCc1cccc(C)c1NC(=O)CSc1nc2ccccc2nc1N1CCOCC1	.	.	-6%	-4%	.	.
Cc1ncoc1C(=O)Nc1ncc([N+](=O)[O-])s1	0.32µM*	?	4.5µM*	6.7µM*	11µM*	0.71µM*
C/C(=N\NC(=O)COc1ccccc1[N+](=O)[O-])c1cccs1	3.2µM*	?	25µM*	24µM*	0%	?
O=C(Nc1cccc(C(=O)O)c1)Nc1cccc2ccccc12	3.5µM*	8%	.	2.1µM*	.	2µM*
O=C(N/N=C/c1ccncc1)c1cc(-c2ccc(Br)s2)[nH]n1	-2%	1%	.	15µM*	.	11%
COc1cccc(C(=O)NCCC2=CCCCC2)c1	0.63µM*	?	?	3µM*	-10%	0.56µM*
CC(=O)Nc1cccc(-n2nnc(SCC(N)=O)n2)c1	-1%	-3%	.	0%	.	0%
